In PubChem BioAssay AID588397 (National Center for Advancing Translational Sciences (NCATS), 2011):
Among all 1,300 compounds or so, about 1,000 (77%) were called active. About 7% were inconclusive and are not listed. Calls follow the shape of the dose curve; as a rule, active = well fitted inhibition curve with a large enough effect; inconclusive = small, poorly fitted or top-dose-only effect; inactive = no such curve, though single readings can be large or run the other way. So high a share suggests a set chosen from earlier hits. The list shows a part of the results.

Assay: qHTS of small molecules that selectively kill Giardia lamblia: Hit Validation.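 Also: viability measured as ATP content by luminescence so killing lowers signal; nearly all actives have a fitted effect of over 65% in size.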
Settings: Giardia lamblia trophozoite viability, dose-response; series mostly up to 38.3 µM
Text: Giardia lamblia is a human pathogen afflicting impoverished nations, and the most common cause of outbreaks of diarrhea in the United States. Giardia has been classified by the CDC as a category B bioterrorism organism. The favored anti giardiasis drugs in the US are metronidazole or tinidazole, compounds that have undesirable side effects. Moreover, increasing resistance to drug regimes and recurrence are a concern. It is thus clear that alternative drug treatments are needed.
In a collaboration between the University of Maryland, College Park and the NIH Chemical Genomics Center, a bioluminescence Giardia viability assay based on the trophozoites' ATP content was developed. This assay is suitable for high throughput screening, and miniaturized the assay for compound screening in 1536-well plates. The goal of the project is to screen the Molecular Libraries Small Molecule Repository (MLSMR) for compounds that selectively kill Giardia trophozoites.
NIH Chemical Genomics Center [NCGC]
NIH Molecular Libraries Probe Centers Network [MLPCN]
Assay Submitter (PI): Osnat Herzberg, University of Maryland, College Park, MD.
1. Dispense 2 ul/well media
2. Dispense 23 nl/well compounds
3. Dispense 4 ul/well Giardia trophozoites at a concentration of 100 cells/well
4. Incubate 48 hrs at 37 deg C anaerobically
5. Dispense 4 ul/well ATPLite 1-Step Luminescence assay kit
6. Incubate 15-30 min at room temperature
7. Read luminescence signal on ViewLux plate reader
Potency is read from the fitted curve at half-maximal effect.

Row | Structure (SMILES) | Potency
1 | CCOC(=O)C1CCCN(c2ccc([N+](=O)[O-])c3nonc23)C1 (centres undefined) | 1160 nM (active)
2 | Fc1ccc(C2NCCc3[nH]cnc32)cc1 (centres undefined) | inactive
3 | Cc1cccc(-n2c(/C=C/c3ccc([N+](=O)[O-])o3)nc3ccccc3c2=O)c1 | 1630 nM (active)
4 | CCOc1ccc(-c2cc(C(=O)N3CCC4(CC3)OCCO4)c3ccccc3n2)cc1 | 7290 nM (active)
5 | O=[N+]([O-])c1oc2ccc3ccccc3c2c1CCO | 51.6 nM (active)
6 | Cn1nc(-c2ccccc2)nc2c(=O)n(C)c(=O)nc1-2 | 163 nM (active)
7 | Cc1ncc([N+](=O)[O-])n1CCOc1nonc1N | 1030 nM (active)
8 | O=c1c2ccccc2nc(/C=C/c2ccc(O)cc2)n1-c1cccc(O)c1 | inactive
9 | CC1Oc2cc3c(-c4c(O)cc(O)c5c(O)c6c(cc45)OC(C)C(C)C6=O)c(O)cc(O)c3c(O)c2C(=O)C1C (centres undefined) | 1030 nM (active)
10 | c1ccc2c(c1)[IH]c1ccccc1-2 | 460 nM (active)
11 | COc1ccc(C[C@H]2NC[C@H](O)[C@H]2OC(C)=O)cc1 | 650 nM (active)
12 | C[C@@H]1C[C@@H]([C@H](O)CC2CC(=O)NC(=O)C2)C(=O)[C@@H](C)C1 | 183 nM (active)
13 | CC(=O)OC[C@]12CCC(C)=C[C@H]1O[C@@H]1[C@H](O)[C@@H](OC(C)=O)[C@@]2(C)[C@]12CO2 | 5160 nM (active)
14 | C[C@H]1C[C@@H](C)C(=O)[C@@H]([C@H](O)CC2CC(=O)NC(=O)C2)C1 | 72.9 nM (active)
15 | COC(=O)C12OCC34C(CC5C(C)=C(O)C(=O)CC5(C)C3C(O)C1O)OC(=O)C(OC(=O)/C=C(\C)C(C)C)C24 (centres undefined) | 579 nM (active)
16 | C=CC1CN2CCC1CC2[C@@H](OC(=O)c1ccc(OC)cc1)c1ccnc2ccccc12 (some centres undefined) | 818 nM (active)
17 | COC(COC(N)=O)C1=C(N2CC2)C(=O)C(C)=C(N2CC2)C1=O (centres undefined) | 729 nM (active)
18 | Cc1nnc2ccc(-c3cccc(C(F)(F)F)c3)nn12 | inactive
19 | O=[N+]([O-])c1ccc(-c2ccccc2)c([As](=O)(O)O)c1 | 259 nM (active)
20 | COC(=O)c1nc(-c2ccc3c(n2)C(=O)C(N)=C(OC)C3=O)c(N)c(-c2ccc(OC)c(OC)c2O)c1C | 2590 nM (active)
21 | COC1/C=C/C=C(\C)Cc2cc(O)c(Cl)c(c2)N(C)C(=O)CC(OC(=O)C(C)C)C2(C)OC2C(C)C2CC1(O)NC(=O)O2 (centres undefined) | 460 nM (active)
22 | c1ccc2c(c1)[I+]c1ccccc1-2 | 146 nM (active)
23 | COC12C(COC(N)=O)C3=C(C(=O)C(C)=C(N)C3=O)N1CC1C2N1C (centres undefined) | 5790 nM (active)
24 | [Hg+][c]1ccccc1 | 4100 nM (active)
25 | COc1ccc(CC2NCC(O)C2OC(C)=O)cc1 (centres undefined) | 1030 nM (active)
26 | CCn1nc(/C=C/c2ccccc2)nc2c(=O)n(C)c(=O)nc1-2 | 146 nM (active)
27 | CC1CC(C)CC(C)C(O)C(C#N)=CC=CCC(C2CCCC2C(=O)O)OC(=O)CC(O)C(C)C1 (centres undefined) | 326 nM (active)

Row | Structure (SMILES) | Potency
28 | COC(/C(C)=C/C=C/C(C)=C/c1coc(C)n1)C(C)C1CC(O)C2(C)OC2C=CC(C)C2CC(CC(=O)O2)CC2OC2C(=O)O1 (centres undefined) | 23.1 nM (active)
29 | COc1ccc(OC(=O)N2C/C(=C/c3ccccc3)C(=O)/C(=C\c3ccccc3)C2)cc1 | 1160 nM (active)
30 | O=[N+]([O-])c1cc([As](=O)(O)O)ccc1O | 5790 nM (active)
31 | Cc1cc([N+](=O)[O-])c2ccccc2[n+]1[O-] | 206 nM (active)
32 | CN(c1ccccc1)c1ccc([N+](=O)[O-])c2nonc12 | 410 nM (active)
33 | CN(C)C(=O)Oc1ccc(Br)c2ccccc12 | inactive
34 | CCCCn1c(=O)c(C(=O)NCc2ccccc2OC)c(O)c2ccccc21 | inactive
35 | CC1=C(N2CC2)C(=O)C(CO)=C(N2CC2)C1=O | 115 nM (active)
36 | Cc1nc2c(=O)n(C)c(=O)nc-2n(C)n1 | 259 nM (active)
37 | NC(=O)c1cc(N2CC2)c([N+](=O)[O-])cc1[N+](=O)[O-] | 650 nM (active)
38 | Cc1ccc(-c2nc3c(=O)n(C)c(=O)nc-3n(C)n2)cc1 | 103 nM (active)
39 | CN1CCCN(c2ccc([N+](=O)[O-])nc2)CC1 | 6500 nM (active)
40 | Cc1nc2ccccc2c(=O)n1-c1cc([N+](=O)[O-])cc([N+](=O)[O-])c1 | 10300 nM (active)
41 | CN1CCN(c2ccc([N+](=O)[O-])c3cccnc23)CC1 | 1030 nM (active)
42 | C[N+]12CCC(CC1)C(=C(c1ccccc1)c1ccccc1)C2 | inactive
43 | CC(=O)OC1(C)CC(C)C(=O)C(C(O)CC2CC(=O)NC(=O)C2)C1 (centres undefined) | 18.3 nM (active)
44 | O=[N+]([O-])c1cc([As](=O)(O)c2ccc(O)c([N+](=O)[O-])c2)ccc1O | 818 nM (active)
45 | O=c1c2ccccc2nc(/C=C/c2ccc([N+](=O)[O-])o2)n1-c1ccc(O)cc1 | 290 nM (active)
46 | NN=C(N)N | inactive
47 | CNC(=O)Oc1cccc(-c2cn3cc(Cl)ccc3n2)c1 | 2050 nM (active)
48 | ClCCOCCCl | inactive
49 | CC(C)(O)C1C2OC(=O)C1C1(O)CC3OC34C(=O)OC2C14C (centres undefined) | inactive
50 | Cc1ccc(C(c2nnnn2Cc2ccccc2)N2CC=C(c3ccc(F)cc3)CC2)cc1 (centres undefined) | inactive
51 | CC1CN(c2ccc([N+](=O)[O-])c3cccnc23)CC(C)N1 (centres undefined) | 1300 nM (active)
52 | Cc1ncc([N+](=O)[O-])n1CCOC(N)=O | 3260 nM (active)
53 | CC1CC(C)(O)CC(C(O)CC2CC(=O)NC(=O)C2)C1=O (centres undefined) | 146 nM (active)
54 | O=[N+]([O-])c1ccc(O)c([N+](=O)[O-])c1 | 2310 nM (active)
